In PubChem BioAssay (EPA / NIEHS) one finds outcome and AC50 data, which are given here for 40 compounds.

In experiment [1] the target is Hepatocyte nuclear factor 4-alpha (Homo sapiens) (UniProt P41235). Put plainly: ATG_HNF4a_TRANS: Attagene TRANS-FACTORIAL HepG2 Assay for human Hepatocyte Nuclear Factor 4 alpha (HNF4a) (AID 2282982). The note with it: HepG2 HNF4a transactivation reporter, mRNA readout. In short, it runs like this: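 Readout is fluorescent reporter-transcript fragments resolved by capillary electrophoresis after RT-PCR from HepG2 cells dosed for 24 h. Cells carried transfected GAL4-UAS reporter constructs measuring exogenous NR-GAL4 chimera activity; DMSO served as baseline.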
Chain of Hepatocyte nuclear factor 4-alpha (Homo sapiens) (P41235 whole entry, looked up, the tested form may be a part): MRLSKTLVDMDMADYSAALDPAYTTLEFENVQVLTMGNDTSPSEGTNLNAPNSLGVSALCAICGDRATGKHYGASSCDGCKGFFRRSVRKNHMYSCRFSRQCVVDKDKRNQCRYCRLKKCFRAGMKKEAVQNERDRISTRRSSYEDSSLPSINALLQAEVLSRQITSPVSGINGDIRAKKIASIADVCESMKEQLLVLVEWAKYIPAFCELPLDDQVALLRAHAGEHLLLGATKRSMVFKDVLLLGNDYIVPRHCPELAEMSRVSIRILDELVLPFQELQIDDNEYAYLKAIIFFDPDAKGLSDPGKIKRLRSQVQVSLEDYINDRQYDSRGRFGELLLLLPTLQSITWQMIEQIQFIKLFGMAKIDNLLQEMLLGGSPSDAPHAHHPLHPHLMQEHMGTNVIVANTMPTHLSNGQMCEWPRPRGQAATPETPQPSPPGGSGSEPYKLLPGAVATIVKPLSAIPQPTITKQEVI

Experiment [2] can be described thus: ATG_M_06_TRANS: Attagene TRANS-FACTORIAL HepG2 Assay for M06 Transcription Factor (Internal Marker) (AID 2282983).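 Note: reporter transcript level by RT-PCR then capillary electrophoresis fluorescence.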 Particulars: HepG2 Attagene TRANS M06 internal marker reporter. The essentials:
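HepG2 cells transiently transfected with GAL4-UAS multiple reporter units, dosed 24 h. Reporter RNA reverse-transcribed, PCR-amplified, 6-FAM-labeled, HpaI-digested and quantified by capillary electrophoresis; this internal-marker signal fitted upward relative to DMSO.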

A short description of experiment [3]: ATG_M_32_TRANS: Attagene TRANS-FACTORIAL HepG2 Assay for M32 Transcription Factor (Internal Marker) (AID 2282984).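 Note: transcript level of a background control reporter unit measured by RT-PCR and capillary electrophoresis.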 Particulars: HepG2 Attagene TRANS M32 internal marker reporter. The essentials:
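Measures reporter mRNA induction in human HepG2 liver cells after 24 h chemical treatment. Transcripts from transiently transfected GAL4-UAS reporter units are amplified, fluorescently labelled and sized by capillary electrophoresis; gain of signal relative to DMSO.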

The target in experiment [4] is Nuclear receptor subfamily 4 group A member 2 (Homo sapiens) (UniProt P43354). The experiment can be described thus: ATG_NURR1_TRANS: Attagene TRANS-FACTORIAL HepG2 Assay for human Nuclear Receptor Related Protein 1 (NURR1) (AID 2282985). The note with it: HepG2 Attagene TRANS reporter, mRNA readout. The essentials: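 Transient transfection of HepG2, human liver cells, with multiple GAL4-UAS reporter transcription units. Cells dosed 24 h, RNA isolated, reverse-transcribed, PCR-amplified, FAM-labelled, HpaI-digested, sized by capillary electrophoresis. DMSO served as negative control.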
Chain of Nuclear receptor subfamily 4 group A member 2 (Homo sapiens) (P43354 whole entry, looked up, the tested form may be a part): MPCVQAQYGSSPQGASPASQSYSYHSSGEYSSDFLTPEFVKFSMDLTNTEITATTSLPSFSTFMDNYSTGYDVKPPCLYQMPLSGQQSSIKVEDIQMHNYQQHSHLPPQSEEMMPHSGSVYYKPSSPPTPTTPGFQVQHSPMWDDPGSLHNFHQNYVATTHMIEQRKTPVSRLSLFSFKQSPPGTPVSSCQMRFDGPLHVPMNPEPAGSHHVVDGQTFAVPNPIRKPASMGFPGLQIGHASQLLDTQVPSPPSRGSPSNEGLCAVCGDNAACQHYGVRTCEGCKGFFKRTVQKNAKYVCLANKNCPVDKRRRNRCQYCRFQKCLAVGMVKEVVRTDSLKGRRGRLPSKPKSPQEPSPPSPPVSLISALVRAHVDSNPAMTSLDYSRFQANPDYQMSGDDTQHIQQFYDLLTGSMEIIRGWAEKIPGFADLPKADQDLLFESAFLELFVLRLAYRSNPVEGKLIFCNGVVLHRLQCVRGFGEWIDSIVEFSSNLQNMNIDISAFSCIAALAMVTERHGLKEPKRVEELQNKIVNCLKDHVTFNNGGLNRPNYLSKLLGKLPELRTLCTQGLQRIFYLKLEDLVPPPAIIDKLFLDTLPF

In experiment [5] the target is Transcriptional activator Myb (Homo sapiens) (UniProt P10242). The experiment can be described thus: ATG_Myb_CIS: Attagene CIS-FACTORIAL HepG2 Assay for human Myeloblastosis (Myb) Proto-Oncogene Transcription Factor (AID 2282986; active = hit-call score of the fitted dose curve at least 0.9, where 1 is the maximum; inactive = score below 0.9). Particulars: HepG2 Attagene CIS-FACTORIAL Myb reporter transcription; actives raise or lower the signal. In short, it runs like this:
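Transiently transfected HepG2 cells carrying a multiplexed cis-promoter reporter set report endogenous Myb activity after 24 h compound exposure. Reporter mRNA is read by RT-PCR with capillary electrophoresis of fluorescent products, fitted bidirectionally against DMSO.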

Experiment [6] addresses Nuclear respiratory factor 1 (Homo sapiens) (UniProt Q16656). The experiment can be described thus: ATG_NRF1_CIS: Attagene CIS-FACTORIAL HepG2 Assay for human Nuclear Respiratory Factor 1 (NRF1) Orphan Gene (AID 2282987; active = hit-call score of the fitted dose curve at least 0.9, where 1 is the maximum; inactive = score below 0.9). The note with it: HepG2 NRF1 cis-element reporter, Attagene multiplex; actives raise or lower the signal. The essentials: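 HepG2 cells transiently transfected with multiple cis-regulated reporter units, exposed 24 h. Reporter mRNAs measured by RT-PCR, fluorescent labelling, HpaI digestion and capillary electrophoresis; bidirectional fitting against DMSO.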

Experiment [7] deals with Oxysterols receptor LXR-beta (Homo sapiens) (UniProt P55055). Put plainly: ATG_LXRb_TRANS: Attagene TRANS-FACTORIAL HepG2 Assay for human Liver X Receptor beta (LXRb) (AID 2282981). The note with it: HepG2 Attagene TRANS GAL4-LXRb reporter, mRNA. The essentials:
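Transient transfection HepG2 (multiplexed RTUs, GAL4-UAS); NR-Gal4 chimera; 24 h exposure; RNA → RT-PCR → 6-FAM primer extension → HpaI → CE; increase vs DMSO.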

Results filed as inconclusive are left out. The source made the active and inactive calls. Rule for the calls, unless noted: active = hit-call score of the fitted dose curve at least 0.9, where 1 is the maximum; inconclusive = response in the unintended direction; inactive = score below 0.9.

Chain of Nuclear respiratory factor 1 (Homo sapiens) (Q16656 whole entry, looked up): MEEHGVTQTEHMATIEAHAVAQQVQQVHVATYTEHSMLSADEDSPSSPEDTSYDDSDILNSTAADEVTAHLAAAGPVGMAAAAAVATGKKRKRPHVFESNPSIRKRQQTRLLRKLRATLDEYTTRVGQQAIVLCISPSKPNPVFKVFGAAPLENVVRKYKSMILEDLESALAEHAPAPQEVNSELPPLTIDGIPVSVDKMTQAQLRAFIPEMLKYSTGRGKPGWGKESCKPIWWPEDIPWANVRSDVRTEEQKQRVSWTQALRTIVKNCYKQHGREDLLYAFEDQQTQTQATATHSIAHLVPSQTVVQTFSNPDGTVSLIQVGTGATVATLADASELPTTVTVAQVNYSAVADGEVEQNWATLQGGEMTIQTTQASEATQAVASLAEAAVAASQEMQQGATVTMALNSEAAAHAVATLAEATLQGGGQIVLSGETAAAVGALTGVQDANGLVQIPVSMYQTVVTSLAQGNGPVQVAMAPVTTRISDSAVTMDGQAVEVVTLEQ
Chain of Transcriptional activator Myb (Homo sapiens) (P10242 whole entry, looked up): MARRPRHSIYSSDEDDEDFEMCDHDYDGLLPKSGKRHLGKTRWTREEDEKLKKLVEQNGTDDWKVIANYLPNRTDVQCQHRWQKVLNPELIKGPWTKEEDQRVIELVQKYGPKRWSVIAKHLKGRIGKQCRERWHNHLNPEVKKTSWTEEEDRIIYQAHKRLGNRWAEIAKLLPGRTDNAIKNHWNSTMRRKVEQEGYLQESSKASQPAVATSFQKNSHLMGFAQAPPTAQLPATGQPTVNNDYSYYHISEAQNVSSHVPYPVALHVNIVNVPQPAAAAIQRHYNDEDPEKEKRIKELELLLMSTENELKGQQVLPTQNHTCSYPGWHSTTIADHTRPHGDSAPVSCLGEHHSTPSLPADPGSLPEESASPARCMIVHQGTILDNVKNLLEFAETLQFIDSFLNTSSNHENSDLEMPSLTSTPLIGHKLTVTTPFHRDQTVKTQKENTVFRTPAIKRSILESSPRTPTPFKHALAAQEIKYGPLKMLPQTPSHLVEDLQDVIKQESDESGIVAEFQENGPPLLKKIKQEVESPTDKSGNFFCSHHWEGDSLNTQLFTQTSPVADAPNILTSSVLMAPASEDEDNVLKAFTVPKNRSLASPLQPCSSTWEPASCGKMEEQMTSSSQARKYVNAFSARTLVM
Chain of Oxysterols receptor LXR-beta (Homo sapiens) (P55055 whole entry, looked up, the tested form may be a part): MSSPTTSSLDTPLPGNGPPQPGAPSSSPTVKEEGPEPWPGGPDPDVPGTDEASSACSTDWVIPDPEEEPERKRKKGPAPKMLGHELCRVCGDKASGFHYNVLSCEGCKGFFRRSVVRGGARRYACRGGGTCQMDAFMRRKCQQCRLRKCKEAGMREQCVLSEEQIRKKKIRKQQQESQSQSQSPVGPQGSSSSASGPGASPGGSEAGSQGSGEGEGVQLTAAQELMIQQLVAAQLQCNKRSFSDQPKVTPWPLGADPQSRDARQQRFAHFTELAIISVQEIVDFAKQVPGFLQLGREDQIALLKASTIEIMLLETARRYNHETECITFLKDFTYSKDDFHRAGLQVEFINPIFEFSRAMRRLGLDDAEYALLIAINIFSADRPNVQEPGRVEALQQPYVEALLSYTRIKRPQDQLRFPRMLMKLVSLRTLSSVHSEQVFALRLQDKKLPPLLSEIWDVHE

As a reminder, the AC50 is the concentration at which the activity in the assay is half-maximal. As to `CCCCC/C=C\C/C=C\CCCCCCCC(=O)OC`, the call in experiment [1], in experiment [2], in experiment [3] and in experiment [4] was inactive. The AC50 in experiment [5] was 162 µM (active); in experiment [6], 171 µM (active).

Regarding `CCOC(=O)[C@H](C)O`, the outcome in experiment [2], in experiment [3], in experiment [4], in experiment [5] and in experiment [6] was inactive.

Turning to `O=c1cc[nH]c(=S)[nH]1`, the compound was called inactive in experiment [1], in experiment [2], in experiment [3], in experiment [5] and in experiment [6].

For `O=S(=O)(Oc1ccc(Cl)cc1Cl)c1ccccc1`, the AC50 in experiment [4] was 35.4 µM (active). Moreover, the outcome in experiment [6] was inactive.

Take `CC(C)CCCC(C)CC=O` (stereo not drawn): the call in experiment [1], in experiment [3], in experiment [4], in experiment [5] and in experiment [6] was inactive.

Take `Cc1cc(=O)n(-c2ccccc2)n1C`: the compound was classed as inactive in experiment [2], in experiment [3], in experiment [4] and in experiment [6].

As for `Clc1nc2ccccc2s1`, the compound was classed as inactive in experiment [1], in experiment [2], in experiment [3], in experiment [4], in experiment [5] and in experiment [6].

For `ON(Cc1ccccc1)Cc1ccccc1`, the compound was classed as inactive in experiment [7], in experiment [3], in experiment [5] and in experiment [6].

For `Cc1cc(C)c(C)cc1C`, the result in experiment [1], in experiment [3], in experiment [5] and in experiment [6] was inactive.

On to `Cn1c([N+](=O)[O-])cnc1COC(N)=O`, for which the result in experiment [7], in experiment [4], in experiment [5] and in experiment [6] was inactive.

As for `CC(CC=O)CCCC(C)(C)O` (stereo not drawn), the compound was classed as inactive in experiment [1], in experiment [2], in experiment [3], in experiment [4], in experiment [5] and in experiment [6].

As to `Cc1cc(O)c(Cl)c(C)c1Cl`, the compound was classed as inactive in experiment [7], in experiment [5] and in experiment [6].

Consider `CCCC(C)CCC(C)=O` (stereo not drawn), for which the compound was called inactive in experiment [1], in experiment [2], in experiment [4], in experiment [5] and in experiment [6].

Take `Nc1ncn([C@@H]2O[C@H](CO)[C@@H](O)[C@H]2O)c(=O)n1`: the call in experiment [7], in experiment [3], in experiment [5] and in experiment [6] was inactive.

For the compound `CCCCCCCCCCCCCOP(=O)(O)O`, the call in experiment [7], in experiment [5] and in experiment [6] was inactive.

On to `CCOC(=O)c1ccccc1C(=C1C=C(Br)C(=O)C(Br)=C1)c1cc(Br)c(O)c(Br)c1`, for which the call in experiment [1], in experiment [3], in experiment [5] and in experiment [6] was inactive.

As for `C=CC(C)(C)C`, the compound was classed as inactive in experiment [3], in experiment [5] and in experiment [6].

For `CCCCCCOc1cc(C)c(O)c(C)c1C`, the compound was called inactive in experiment [1], in experiment [2], in experiment [4] and in experiment [6].

Take `C=CC(=O)OCCC(=O)O`: the result in experiment [1], in experiment [2], in experiment [3], in experiment [5] and in experiment [6] was inactive.

Take `CCCCCCC1(C)CCC(=O)O1` (stereo not drawn): the result in experiment [1], in experiment [2], in experiment [3], in experiment [5] and in experiment [6] was inactive.

Regarding `c1c[nH]cn1`, the compound was called inactive in experiment [5] and in experiment [6].

On to `FC(F)=C(F)OC(F)(F)C(F)(F)C(F)(F)F`, for which the call in experiment [7], in experiment [5] and in experiment [6] was inactive.

With `CCC(C)(C)C1CCCCC1OC(C)=O` (stereo not drawn), the result in experiment [2], in experiment [3], in experiment [4], in experiment [5] and in experiment [6] was inactive.

Regarding `O=C(c1ccccc1)C1CCC1`, the call in experiment [1], in experiment [2], in experiment [3], in experiment [5] and in experiment [6] was inactive.

Take `CCCCOCCOC(=O)COc1nc(Cl)c(Cl)cc1Cl`: the compound was called inactive in experiment [3], in experiment [5] and in experiment [6].

As for `Cc1cccc(N)n1`, the outcome in experiment [2], in experiment [5] and in experiment [6] was inactive.

In the case of `CC(CC=O)c1ccccc1` (stereo not drawn), the compound was classed as inactive in experiment [2], in experiment [4], in experiment [5] and in experiment [6].

Consider `NC(=O)OCC(COC(N)=O)c1ccccc1`, for which the compound was called inactive in experiment [1], in experiment [2], in experiment [5] and in experiment [6].

Consider `NCCCN1CCN(CCCN)CC1`, for which the result in experiment [3], in experiment [5] and in experiment [6] was inactive.

`CCO[Si](C)(OCC)OCC`: the call in experiment [2], in experiment [5] and in experiment [6] was inactive.

`Cc1cccc(OCCOc2cccc(C)c2)c1`: the outcome in experiment [7], in experiment [3], in experiment [5] and in experiment [6] was inactive.

Turning to `CC(=O)Oc1ccc(C)cc1`, the compound was classed as inactive in experiment [3], in experiment [4], in experiment [5] and in experiment [6].

`CC(C)=CC1CC(C)CCO1` (stereo not drawn): the result in experiment [5] and in experiment [6] was inactive.

On to `O=C(O)Cc1c(Cl)ccc(Cl)c1Cl`, for which the compound was called inactive in experiment [1], in experiment [3], in experiment [5] and in experiment [6].

For `OC1OCCOC1O` (stereo not drawn), the outcome in experiment [2], in experiment [3], in experiment [5] and in experiment [6] was inactive.

As for `CCCC(=O)OCc1ccccc1`, the outcome in experiment [1], in experiment [3], in experiment [5] and in experiment [6] was inactive.

On to `O=C(O)c1cc(Cl)cc([N+](=O)[O-])c1Cl`, for which the compound was classed as inactive in experiment [1], in experiment [2], in experiment [3], in experiment [5] and in experiment [6].

With `CCCCCCCCCCOC(C)=O`, the compound was called inactive in experiment [1], in experiment [2], in experiment [4], in experiment [5] and in experiment [6].

On to `O=C(C=Cc1ccccc1)OCc1ccccc1`, for which the call in experiment [1], in experiment [2], in experiment [3], in experiment [5] and in experiment [6] was inactive.

On to `O=S(=O)(O)c1ccc2cc(O)c(S(=O)(=O)O)cc2c1`, for which the call in experiment [7], in experiment [3], in experiment [5] and in experiment [6] was inactive.
